An excerpt weighted towards active compounds, which were near 8.7% of everything screened.
AMA1 RON2 block = qHTS for Inhibitors of AMA1-RON; Towards Development of Antimalarial Drug Lead: Primary Screen; AlphaScreen AMA1-biotinylated RON2 peptide binding; Potency, µM (highest dose often 58.2 µM), hits mostly inhibitors; Plasmodium falciparum AMA1 (3D7) - RON2 peptide interaction; hit rate 0.2% among 360,000; further: nearly all actives have a fitted effect of over 45% in size
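AMA1 (3D7) with his tag at 25 nM final met compounds first, then biotinylated RON2 peptide at 25 nM; detection used donor plus acceptor beads, 10 µg/mL apiece, read by AlphaScreen after 30 min at room temperature.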
Pf growth 96h = Primary qHTS for delayed death inhibitors of the malarial parasite plastid, 96 hour incubation. P. falciparum luciferase reporter growth, 96 h. Potency, µM (titrated, usually from 28.7 µM), actives largely listed as inhibitors. hit rate 6.9% among 320,000
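Readout is luminescence from an integrated firefly luciferase in P. falciparum. Red cells, 2% hematocrit and 0.05% parasitemia final, were cultured with compound through two parasite generations (96 hours) at 37 C, 5% CO2.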
VACV mCherry inh = qHTS for Stage-Specific Inhibitors of Vaccinia Orthopoxvirus: mCherry Reporter Primary qHTS; Potency, µM (doses to about 36.5 µM), most hits filed as inhibitors; AID 720579, 2013; Vaccinia virus mCherry reporter infection, fluorescence; hit rate 0.63% among 310,000; calls by dose curve; tested in A549 cells; further: nearly all actives have a fitted effect of over 35% in size
Pf growth 48h = Primary qHTS for delayed death inhibitors of the malarial parasite plastid, 48 hour incubation | P. falciparum luciferase growth in erythrocytes, 48 h | Potency, µM (top dose mostly 28.7 µM), most hits filed as inhibitors | hit rate 5.9% among 310,000 | AID 504832, 2011
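Compounds are pin-transferred into medium, infected erythrocytes (2% hematocrit, 0.1% parasitemia final) are added, and plates sit one parasite generation at 37 C in 5% CO2. Detection reagent is then added and luminescence measured.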
VACV Venus inh = qHTS for Stage-Specific Inhibitors of Vaccinia Orthopoxvirus: Venus Reporter Primary qHTS | Vaccinia virus Venus reporter expression, fluorescence | Potency, µM (titrated, usually from 36.5 µM), hits mostly inhibitors | hit rate 0.46% among 330,000 | AID 720580, 2013; calls by dose curve; tested in A549 cells; further: nearly all actives have a fitted effect of over 30% in size
A number is an active result; i = inactive; ? = inconclusive; nt = not tested or not shown; [ ] = another dose, or the depositor's remark. Unless noted, the call rests on the fitted dose curve; in most records, active means well fitted curve in the direction sought with a large enough effect; inconclusive means small, poorly fitted or top-dose-only effect, or another doubt; inactive means no such curve, though single readings can be large; an effect the other way counts as inactive or inconclusive.

SMILES	AMA1 RON2 block	Pf growth 96h	VACV mCherry inh	Pf growth 48h	VACV Venus inh
O=C(Nc1ccccc1)c1cccc(S(=O)(=O)NC2CCCC2)c1	i	12µM	nt	i	nt
COc1ccc(/C=N/NC(=O)c2ccc(CSc3nncn3C)cc2)cc1OC	i	?	i	?	i
C[C@@H]1C[C@@H]2OC(=O)[C@]3(C)[C@H]2[C@@H](OC3(C)O)[C@]2(C)C(=O)C=C[C@H]12 (some centres undefined)	i	?	i	13.1µM	?
COc1cc2c(cc1OC)C(C(=O)N(C)Cc1ccccc1)C(c1cccnc1)N(C)C2=O (centres undefined)	i	3.7µM	i	i	i
Cc1noc(C)c1CSCC(=O)Nc1ccc(S(=O)(=O)C(F)F)cc1	i	4.7µM	i	i	i
O=C(C1CCC(Cn2c(=O)c3sccc3n(Cc3ccccc3)c2=O)CC1)N1CCOCC1 (centres undefined)	nt	nt	i	nt	i
Cn1nc(C(=O)Nc2ccc3c(c2)OCCO3)c2ccccc2c1=O	i	i	nt	i	nt
Cc1[nH]c(-c2ccccn2)nc(=S)c1Cl	i	?	i	?	i
CCCCn1nc(C(=O)Nc2ccc3c(c2)OCCO3)c2ccccc2c1=O	i	6.57µM	nt	?	nt
Cc1ccc(NC(=O)c2cc(-c3ccccc3O)n[nH]2)cc1Cl	i	?	i	?	i
CCCNC(=O)c1ccc(N2CCC3(CC2)CC(c2ccccc2)=NO3)c(NC(=O)c2cccc(OC)c2)c1	i	2.1µM	i	?	i
Cc1ccc(NC(=O)c2c(C)oc3ccc(O)c(CN4CCCC4)c23)c(C)c1	nt	nt	i	nt	i
CN(C)S(=O)(=O)c1ccc(NC(=S)NC(=O)c2cccs2)cc1	i	9.3µM	i	i	i
CCOC(=O)C(=O)Nc1nnc2n1CCS2	nt	nt	i[7.34 µM]	nt	i[7.34 µM]
O=C(CCNS(=O)(=O)c1ccc2c(c1)CCN2C(=O)C1CC1)Nc1ccc(Cl)cc1	nt	nt	i	nt	i
COc1cccc(C2CC(c3cccs3)=NN2C(=O)CSC2=NN3CCCC(=O)N=C3S2)c1OC (centres undefined)	i	0.47µM	i	7.4µM	i
COc1ccc(CNc2cccc3[nH]c(C(F)(F)F)nc23)cc1OC	i	i	i	1.47µM	i
CCN(CC)S(=O)(=O)c1cccc(-c2csc(C)n2)c1	i	i	nt	?	nt
Cc1ccc2c(c1)c1c(n2CC(O)CNC2CCCC2)CCCC1 (centres undefined)	?	?	nt	i	nt
COc1cccc(NC(=S)N(CCCN2CCC(C)CC2)Cc2cccs2)c1	i	i	i	i	i
CC(C)CCNc1ncnc2c1nnn2Cc1ccccc1	i	10.4µM	i	i	i
Cc1nc(Cl)c(C(=O)NC(=O)NCc2ccccc2)c(C)c1Cl	i	13µM	i	i	i
COc1cc2c(cc1OC)C(C(=O)Nc1cc(OC)c(OC)c(OC)c1)C(c1cccnc1)N(C)C2=O (centres undefined)	i	?	i	?	i
C=CCNC(=S)NNC(=O)c1ccc(Br)cc1	i[2.32 µM]	i	i	i	i
CC(=O)Nc1cc(O)c2nonc2c1O	nt	nt	11µM	nt	3.5µM
SMILES	AMA1 RON2 block	Pf growth 96h	VACV mCherry inh	Pf growth 48h	VACV Venus inh
COc1nnc(-c2ccc(N3CCOCC3)c(NC(=O)c3ccccc3)c2)c2ccccc12	i	?	nt	nt	nt
NC1=NC[C@H](c2ccccc2)N1CCCCC1CCCCC1	i	?	i	?	?
Cc1ccc(CNC(=O)C(=O)NCC(c2cccs2)S(=O)(=O)c2ccc(C)cc2)cc1 (centres undefined)	nt	nt	i	nt	i
CCc1nnc2c3ccccc3nc(Nc3cc(C)cc(C)c3)n12	nt	nt	i	nt	i
COc1ccc(CNC(=O)c2ccc3nc(CCc4ccccc4)oc3c2)cc1OC	nt	nt	i	nt	i
CN(C)c1ccc(N=Nc2ccccc2C(=O)OCC(=O)N2CCCCCC2)cc1	17.8µM	i	i	i	i
CCCNC(=O)c1ccc(N2CCC3(CC2)CC(c2ccccc2)=NO3)c(NC(=O)c2ccco2)c1	i	1.2µM	i	?	?
Cc1ccccc1C1(CC(=O)N2CCCCC2c2cccnc2)CC(=O)N(C2CCCC2)C1=O (centres undefined)	nt	nt	i	nt	i
Nc1ccc(N(c2ccccc2)c2ccc(N)cc2)cc1	?	i	?	?	28.2µM
CCOc1ccc(CCNC(=O)Cn2ncn3c(cc4sc(C)cc43)c2=O)cc1OCC	nt	nt	i	nt	i
O=C(CN1CCOCC1)N/N=C/c1cc2ccccc2nc1Cl	i	1.5µM	i[1.46 µM]	i	i
Cc1ccn2c(NC(=O)c3cccs3)c(-c3ccccc3)nc2c1	i	?	i	i	i
N#Cc1c(N)oc(-c2cccs2)c1-c1cccs1	i	13µM	nt	9.3µM	i
COc1ccc(-c2noc(-c3ccccc3NC(=O)c3cc(OC)c(OC)c(OC)c3)n2)cc1	nt	nt	i[7.34 µM]	nt	i[7.34 µM]
C[n+]1ccccc1N1CCN(c2ccccc2Cl)CC1	i	?	i	4.65µM	i
CCN1CCCc2cc(CN(CCN3CCOCC3)C(=S)Nc3ccc(OC)cc3)ccc21	i	5.9µM	nt	i	nt
COc1cc2c(cc1NC(=O)COc1cc(C)ccc1C)oc1ccccc12	nt	nt	i	nt	i
Cc1cc2oc(=O)cc(CN(C)Cc3ccccc3)c2cc1C(C)C	i	?	i	13.1µM	i
CCN(CC)CCCNC(=O)c1cc2c(=O)n(C)c3ccccc3c2n1C	i	10µM	i	nt	i

Source: PubChem
